Bioassay records: PubChem BioAssay, National Center for Advancing Translational Sciences (NCATS)
The entries come from a sample that favours hits as a whole.
Sm TGR inh: blocks Schistosoma mansoni thioredoxin glutathione reductase; purified TGR, DTNB reduction, TNB absorbance 405 nm; Potency, µM (doses to about 114 µM), without a hit: at the highest dose activity change, negative = inhibition, most hits filed as inhibitors; 3% of 360,000 active; AID 485364; note: potency is the fitted concentration of half-maximal effect; % is set by controls: 0 for no effect and ±100 for the full control effect; nearly all actives have a fitted effect of over 60% in size
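Kinetic colorimetric format: TGR-catalysed, NADPH-driven DTNB reduction monitored via TNB absorbance. Enzyme dispensed at 20 nM; compound exposure 15 min at room temperature before reaction start.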
Shiga inhibitor: Shiga toxin inhibition; Vero cells, Shiga toxin protein synthesis inhibition reporter; inhibition, % at 38.7 µM; 9.2% of 290,000 active; in the data active = inhibition mostly above about 28%, no sharp cut-off; inactive = mostly below about 43%; note: 0% is about no effect
Tb PYK inh: inhibitors of Trypanosoma brucei pyruvate kinase. Q57TT1. TbPYK enzyme, Kinase-Glo Plus ATP luminescence, 45 min. Potency, µM (top dose mostly 76.8 µM), inactives show at the top dose activity, negative = inhibition, usual class: inhibitors. 0.12% of 410,000 active. AID 624173; note: potency is the fitted concentration of half-maximal effect; % is set by controls: 0 for no effect and ±100 for the full control effect; nearly all actives have a fitted effect of over 50% in size
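Assay buffer: 50 mM TEA pH 7.2, 100 mM KCl, 10 mM MgCl2, 0.05% BSA, 0.01% Tween-20. Pyruvate kinase from T. brucei plus substrate met compound, then ADP (130 uM final). Luminescence was read post 45 min RT.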
CHX counter: counter-screen hit for Shiga toxin inhibitors, cycloheximide; cell reporter, cycloheximide protein synthesis inhibition counterscreen; max response, %; 12% of 300,000 active; AID 2314; in the data active = max response mostly above about 13%, no sharp cut-off; inactive = mostly below about 14%; note: read at 38.3 µM for the half of the compounds with a filed dose; 0% is about no effect
LmPK inh: blocks Leishmania mexicana pyruvate kinase activity. 0.37% of 290,000 active. Q27686. purified LmPK, Kinase-Glo ATP luminescence, 1 h. AID 1721. Potency, µM (series often up to 57.5 µM), for the others: at the highest dose activity change, negative = inhibition, hits mostly inhibitors; note: potency is the fitted concentration of half-maximal effect; % is set by controls: 0 for no effect and ±100 for the full control effect
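Purified LmPK (0.1 nM) with 0.5 mM PEP and 0.1 mM ADP in imidazole buffer pH 7.2 with MgCl2/KCl, 1 h at room temperature. ATP formed was read by luciferase luminescence and normalized to no-enzyme and uninhibited controls.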
FBPA Giardia inh: Giardia lamblia aldolase inhibition; A8B2U2; purified Giardia FBPA; Potency, µM (titrated, usually from 59.6 µM), without a hit: at the top dose activity, negative = inhibition, most hits filed as inhibitors; 0.71% of 290,000 active; AID 2451; note: potency is the fitted concentration of half-maximal effect; % is set by controls: 0 for no effect and ±100 for the full control effect; nearly all actives have a fitted effect of over 55% in size
Target sequence (A8B2U2 whole entry, looked up): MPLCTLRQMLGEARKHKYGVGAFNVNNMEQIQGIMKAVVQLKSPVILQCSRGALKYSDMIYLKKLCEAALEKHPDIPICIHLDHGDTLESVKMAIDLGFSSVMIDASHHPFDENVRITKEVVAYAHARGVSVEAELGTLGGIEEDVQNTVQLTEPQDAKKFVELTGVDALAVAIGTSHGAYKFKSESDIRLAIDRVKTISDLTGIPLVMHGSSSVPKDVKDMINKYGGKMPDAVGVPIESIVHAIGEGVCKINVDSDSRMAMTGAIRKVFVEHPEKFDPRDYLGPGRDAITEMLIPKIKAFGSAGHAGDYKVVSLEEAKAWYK
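Giardia FBPA (40 nM reagent) was preincubated 10 min at RT with compound (up to 57.5 uM final), then substrate plus GAPDH/TPI/NAD/arsenate coupling system with diaphorase/resazurin was added; resorufin fluorescence (525/598 nm) was read after 20 min.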
Starred values were filed as active, the others as inactive; [ ] = remark or other dose. Unless noted, calls come from the whole dose curve; as a rule, active = well fitted curve in the direction sought with a large enough effect; inconclusive = small, poorly fitted or top-dose-only effect, or another doubt; inactive = no such curve, though single readings can be large; an effect the other way counts as inactive or inconclusive.

`CCN1CCN(C(c2cccc(OC)c2)c2c(O)cc(C)n(Cc3ccco3)c2=O)CC1` (configuration not stated) gave Sm TGR inh 5.6µM* and Tb PYK inh 42%.
Screening O=C(COc1ccc(F)cc1)N1CCC(c2ccccc2)C1 (configuration not stated) returned Sm TGR inh -3%, Shiga inhibitor 58*, Tb PYK inh -4%, CHX counter 43*, LmPK inh 5% and FBPA Giardia inh 5%.
For O=C(/C=C/c1ccoc1)c1ccccc1O the results were Sm TGR inh -25%, Shiga inhibitor 97*, Tb PYK inh -9%, CHX counter 44*, LmPK inh -26% and FBPA Giardia inh -3%.
CCOC(=O)CSc1nc2c(c(-c3ccc(C)o3)c1C#N)CCCC2 was read as Sm TGR inh 45µM*, Shiga inhibitor 13, Tb PYK inh -3%, CHX counter 7, LmPK inh 2% and FBPA Giardia inh -25%.
Screening C=CC(=O)NCc1ccc(-c2csnn2)cc1 returned Sm TGR inh -8%, Shiga inhibitor -15, Tb PYK inh 0%, CHX counter -1, LmPK inh 1% and FBPA Giardia inh 2%.
For COc1ccc(NC(=O)Nc2nnc(C(C)C)s2)cc1 the results were Sm TGR inh 1%, Shiga inhibitor 62*, Tb PYK inh -12%, CHX counter 42*, LmPK inh 4% and FBPA Giardia inh 8%.
For CC(=O)c1cnc(Nc2ccc(C)cc2)s1 the results were Shiga inhibitor 45*, Tb PYK inh 2%, CHX counter 30*, LmPK inh -2% and FBPA Giardia inh -18%.
`Cc1cc(C(=O)N/N=C/c2c[nH]c3ccccc23)cs1` gave Sm TGR inh 5%, Shiga inhibitor 64*, Tb PYK inh 3%, CHX counter 42*, LmPK inh 2% and FBPA Giardia inh 0%.
For COCCNC(=O)/C(C#N)=C/c1ccc(O)c([N+](=O)[O-])c1 the results were Sm TGR inh -5%, Shiga inhibitor -8, Tb PYK inh -20%, CHX counter -2, LmPK inh inconclusive and FBPA Giardia inh -19%.
`CC1CCN(c2ccc(NC(=O)c3cccnc3)cc2)CC1` gave Sm TGR inh -6%, Shiga inhibitor 55*, Tb PYK inh -4%, CHX counter 33*, LmPK inh -7% and FBPA Giardia inh -18%.
Cc1nnc(C(C)C)n1C1C[C@H]2CC[C@@H](C1)N2CC[C@H](NC(=O)C1CCC(F)(F)CC1)c1ccccc1 (some centres not stated) was read as Tb PYK inh 2%.
For O=C(NC1CCCCCCC1)c1cccc(Cl)c1 the results were Sm TGR inh 2%, Shiga inhibitor 64*, Tb PYK inh -15%, CHX counter 40*, LmPK inh -4% and FBPA Giardia inh 2%.
`O=C1c2ccccc2C(=O)N1c1ccc(Cc2ccncc2)cc1` gave Sm TGR inh -22%, Shiga inhibitor 38, Tb PYK inh 3%, CHX counter 15*, LmPK inh -3% and FBPA Giardia inh 7%.
COc1cc(OC)c2c(c1)OC(=O)CC2c1ccccc1OC (configuration not stated) was read as Shiga inhibitor inactive, CHX counter -2 and FBPA Giardia inh 3%[89.2 µM].
COCCCNC(=O)c1ccccc1Oc1ccccc1 was read as Sm TGR inh -1%, Shiga inhibitor 12, Tb PYK inh 1%, CHX counter -3, LmPK inh 5% and FBPA Giardia inh -2%.
COc1cc2ccccc2cc1C(=O)Nc1ccc2oc(-c3cccc(Cl)c3Cl)nc2c1 was read as Sm TGR inh -2% and Tb PYK inh 1%.
For COc1cccc(CN2c3ccccc3-c3nc(SCC(=O)Nc4cccc(C)c4)ncc3S2(=O)=O)c1 the results were Sm TGR inh -5% and Tb PYK inh -1%.
